Values joined by “and” are separate entries in the source; they are usually repeats but may differ in a detail not shown here. Equal values may be shown once. Results filed as inconclusive are left out. Entries that show only a call come without a potency. Active and inactive are the calls of the source. Calls come from the whole dose curve; as a rule, active = well fitted curve in the direction sought with a large enough effect in the repeat runs; inconclusive = weak or mixed curves; inactive = no such curve, though single readings can be large; an effect the other way counts as inactive or inconclusive.
Each compound was assayed against Voltage-gated inwardly rectifying potassium channel KCNH2 (Homo sapiens) (UniProt Q12809) (assay: Human Ether-a-go-go-Related Gene (hERG) channel small molecule antagonists: fluorescence cell-based qHTS assay (AID 1671200;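 for activity change, negative = inhibition: hERG-expressing U2OS cells given a thallium stimulus after FluxOR II dye loading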)). Details: hERG-U2OS cells, FluxOR thallium flux fluorescence; series mostly up to 76.8 µM.
Voltage-gated inwardly rectifying potassium channel KCNH2 (Homo sapiens), sequence (Q12809 whole entry, looked up): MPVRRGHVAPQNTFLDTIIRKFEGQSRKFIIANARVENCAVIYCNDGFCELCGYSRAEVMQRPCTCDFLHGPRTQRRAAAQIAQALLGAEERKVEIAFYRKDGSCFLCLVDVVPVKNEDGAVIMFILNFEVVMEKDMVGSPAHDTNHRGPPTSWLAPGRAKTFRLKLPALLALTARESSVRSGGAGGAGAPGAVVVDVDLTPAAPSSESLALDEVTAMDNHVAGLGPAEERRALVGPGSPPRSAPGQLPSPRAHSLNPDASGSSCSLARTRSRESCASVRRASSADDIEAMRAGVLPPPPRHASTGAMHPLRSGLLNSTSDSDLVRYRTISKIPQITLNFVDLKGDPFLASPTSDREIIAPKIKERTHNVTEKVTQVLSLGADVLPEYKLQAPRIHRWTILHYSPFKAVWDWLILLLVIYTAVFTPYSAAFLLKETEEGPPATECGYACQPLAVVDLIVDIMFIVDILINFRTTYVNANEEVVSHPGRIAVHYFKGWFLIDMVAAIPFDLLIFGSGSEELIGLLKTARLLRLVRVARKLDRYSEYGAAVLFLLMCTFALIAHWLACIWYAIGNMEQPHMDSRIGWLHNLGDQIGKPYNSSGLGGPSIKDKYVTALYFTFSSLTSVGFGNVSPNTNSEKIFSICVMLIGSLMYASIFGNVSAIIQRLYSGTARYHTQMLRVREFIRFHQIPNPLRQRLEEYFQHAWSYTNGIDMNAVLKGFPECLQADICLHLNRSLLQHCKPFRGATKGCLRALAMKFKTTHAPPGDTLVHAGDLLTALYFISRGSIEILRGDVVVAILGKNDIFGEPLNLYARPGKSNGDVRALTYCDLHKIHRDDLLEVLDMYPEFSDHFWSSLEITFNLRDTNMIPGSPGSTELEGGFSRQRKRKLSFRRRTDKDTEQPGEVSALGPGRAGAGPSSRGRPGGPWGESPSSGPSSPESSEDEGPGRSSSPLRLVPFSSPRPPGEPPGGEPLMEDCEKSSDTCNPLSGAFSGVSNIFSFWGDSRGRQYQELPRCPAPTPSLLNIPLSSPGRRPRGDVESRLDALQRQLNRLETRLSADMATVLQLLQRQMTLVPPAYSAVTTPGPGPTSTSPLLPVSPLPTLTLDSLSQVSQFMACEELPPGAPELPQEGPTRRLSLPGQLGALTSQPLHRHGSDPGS
In short: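 U2OS cells expressing the channel were plated at 1000 cells/well, incubated overnight at 37 C, then loaded with FluxOR II thallium-sensitive dye for 1 h at room temperature in the dark, with a further 10 min at room temperature before stimulation.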
`C[C@@H](O)[C@H](N)C(=O)O` was tested, and the activity change, negative = inhibition was 1.94% [at 15.8 µM] (inactive). `COc1cc2nc(N3CCN(C(=O)c4ccco4)CC3)nc(N)c2cc1OC` was tested, and the activity change, negative = inhibition was -1.36% [at 15.8 µM] (inactive). With `Cc1c(F)c(N2CCNC(C)C2)cc2c1c(=O)c(C(=O)O)cn2C1CC1` (stereo not drawn) the Potency was “inactive”. `CCCCCC(C)OC(=O)COc1ccc(Cl)c2cccnc12` (stereo not drawn) was tested, and the Potency was 9.77 µM (active). In the case of `OC12N=C(c3ccccc3)SC1Cc1cc(Cl)ccc12` (stereo not drawn), the Potency is reported as “inactive”. `CCCCOC(=O)CC` was tested, and the Potency was “inactive”. For `Cc1cc(-c2ccc(N=Nc3cc(S(=O)(=O)O)c4ccccc4c3N)c(C)c2)ccc1N=Nc1cc(S(=O)(=O)O)c2ccccc2c1N`, the Potency was 19.6 µM (active). `C=CC(=O)OCCOC(=O)C=C` was tested, and the Potency was “inactive”. In the case of `Cc1ccc(O)c(N)c1`, the Potency is reported as “inactive”. `C=C(CC)C(=O)c1ccc(OCC(=O)O)c(Cl)c1Cl` was tested, and the Potency was “inactive”.

What follows are compounds tested against Cytochrome P450 3A4 (Homo sapiens) (UniProt P08684) (assay: Cytochrome P450 Family 3 Subfamily A Member 4 (CYP3A4) small molecule antagonists: luciferase reporter qHTS assay (AID 1671201)). Details: P450-Glo CYP3A4 enzyme, luciferin luminescence, 1 h; series mostly up to 115 µM.
Cytochrome P450 3A4 (Homo sapiens), sequence (P08684 whole entry, looked up): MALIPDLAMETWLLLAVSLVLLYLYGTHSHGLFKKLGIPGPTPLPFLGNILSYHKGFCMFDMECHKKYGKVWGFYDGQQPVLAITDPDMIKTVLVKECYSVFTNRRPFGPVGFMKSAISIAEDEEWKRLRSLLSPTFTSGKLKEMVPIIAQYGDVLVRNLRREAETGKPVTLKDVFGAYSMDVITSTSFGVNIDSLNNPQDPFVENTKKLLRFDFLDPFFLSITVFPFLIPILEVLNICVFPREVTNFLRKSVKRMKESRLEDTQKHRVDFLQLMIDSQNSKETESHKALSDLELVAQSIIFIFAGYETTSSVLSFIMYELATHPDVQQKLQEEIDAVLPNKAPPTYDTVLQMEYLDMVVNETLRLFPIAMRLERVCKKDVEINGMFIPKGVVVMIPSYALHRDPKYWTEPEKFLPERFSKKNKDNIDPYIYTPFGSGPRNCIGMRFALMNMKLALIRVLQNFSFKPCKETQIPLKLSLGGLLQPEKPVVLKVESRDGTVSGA
In short: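 P450-Glo CYP3A4 system with proluciferin substrate; compounds preincubated 10 min RT with enzyme-substrate mix, then NADPH regeneration added for 1 h RT. Detection reagent 20 min, luminescence read as relative luminescence units.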
`Cc1ccc(-c2ccccc2)cc1` was tested, and the Potency was “inactive”. In the case of `CCCC1CCC(=O)CC1`, the Potency is reported as “inactive”. In the case of `c1ccc(SSc2ccccc2)cc1`, the Potency is reported as “inactive”. For `OC[C@H]1O[C@H](O[C@H]2O[C@H](CO)[C@@H](O)[C@H](O)[C@H]2O)[C@H](O)[C@@H](O)[C@@H]1O`, the Potency was “inactive”. With `Cc1cc(C(C#N)c2ccc(Cl)cc2)c(Cl)cc1NC(=O)c1cc(I)cc(I)c1O` (stereo not drawn) the Potency was “inactive”. `CC(C)(C)c1csc(-c2cc3cc(OCc4ccccc4CC(=O)O)ccc3o2)n1` was tested, and the Potency was “inactive”. With `O=[N+]([O-])c1cccc(C(F)(F)F)c1` the Potency was “inactive”. For `COC(=O)Nc1nc2ccc(C(=O)c3ccccc3)cc2[nH]1`, the Potency was “inactive”. In the case of `CCc1cccc(CC)c1NC(=O)CN(CC(=O)O)CC(=O)O`, the Potency is reported as “inactive”. With `Cc1c2ccccc2c(C)c2c1ccc1ccccc12` the Potency was 22.2 µM (active) and 20 µM (active). In the case of `O=c1[nH]c2ccccc2n1CCCN1CCN(C(c2ccccc2)c2ccccc2)CC1`, the Potency is reported as “inactive”. In the case of `C#C[C@]1(OC(C)=O)CC[C@H]2[C@@H]3CCC4=C[C@@H](OC(C)=O)CC[C@@H]4[C@H]3CC[C@@]21C`, the Potency is reported as “inactive”. In the case of `Cc1c(C)c([N+](=O)[O-])c(C(C)(C)C)c([N+](=O)[O-])c1C`, the Potency is reported as “inactive”. For `CCN(CC)c1ccc2c(-c3ccc(S(=O)(=O)O)cc3S(=O)(=O)[O-])c3ccc(=[N+](CC)CC)cc-3oc2c1`, the Potency was 14.6 µM (active). `S=c1nccc[nH]1` was tested, and the Potency was “inactive”. In the case of `Nc1nc(N)nc(-c2cc(Cl)ccc2Cl)n1`, the Potency is reported as “inactive”. `Oc1ccccc1O` was tested, and the Potency was “inactive”. `Cc1cc(-n2nc3ccc(Cl)cc3n2)c(O)c(C(C)(C)C)c1` was tested, and the Potency was “inactive”. `[Cl][Pt-2]([Cl])([Cl])[Cl]` was tested, and the Potency was “inactive”. In the case of `Cc1cccc2cccnc12`, the Potency is reported as “inactive”. For `CC1=Nc2ccccc2C1(C)C`, the Potency was 63.4 µM (active). In the case of `COC1=C(OC)C(=O)C(CCCCCCCCCCO)=C(C)C1=O`, the Potency is reported as “inactive”. With `CCCCCCCCCCCCCC[N+](C)(C)Cc1ccccc1` the Potency was “inactive”. With `CN1CCCCC1CCN1c2ccccc2Sc2ccc(S(C)=O)cc21` (stereo not drawn) the Potency was “inactive”. With `C[C@@H](O)[C@H](N)C(=O)O` the activity change, negative = inhibition was 16.7% [at 23.6 µM] (inactive). In the case of `CC(=O)[C@H]1CC[C@H]2[C@@H]3CCC4=CC(=O)CC[C@]4(C)[C@H]3CC[C@]12C`, the Potency is reported as “inactive”. In the case of `COc1cc2nc(N3CCN(C(=O)c4ccco4)CC3)nc(N)c2cc1OC`, the activity change, negative = inhibition is reported as 135% [at 23.6 µM] (inactive). `CCn1c2ccccc2c2cc([N+](=O)[O-])ccc21` was tested, and the Potency was “inactive”. With `Cc1c(F)c(N2CCNC(C)C2)cc2c1c(=O)c(C(=O)O)cn2C1CC1` (stereo not drawn) the Potency was “inactive”. For `Fc1ccc(C(c2ccc(F)cc2)N2CCNCC2)cc1`, the Potency was “inactive”. With `O=C1c2ccccc2C(=O)N1SC1CCCCC1` the Potency was “inactive”. `CCCCCC(C)OC(=O)COc1ccc(Cl)c2cccnc12` (stereo not drawn) was tested, and the Potency was 12.6 µM (active). `OC12N=C(c3ccccc3)SC1Cc1cc(Cl)ccc12` (stereo not drawn) was tested, and the Potency was 31.7 µM (active). In the case of `CCCCOC(=O)CC`, the Potency is reported as “inactive”. In the case of `Cc1cc(-c2ccc(N=Nc3cc(S(=O)(=O)O)c4ccccc4c3N)c(C)c2)ccc1N=Nc1cc(S(=O)(=O)O)c2ccccc2c1N`, the Potency is reported as “inactive”. For `C=CC(=O)OCCOC(=O)C=C`, the Potency was “inactive”. For `Cc1ccc(O)c(N)c1`, the Potency was 15.9 µM (active). For `C=C(CC)C(=O)c1ccc(OCC(=O)O)c(Cl)c1Cl`, the Potency was “inactive”.

Reference: PubChem BioAssay (Tox21)
Note: nearly all actives have a fitted effect of over 50% in size.
Potency is the fitted concentration of half-maximal effect.
